In PubChem BioAssay AID1117319 (Southern Research Institute, 2015):
Values joined by “and” are separate entries in the source; they are usually repeats but may differ in a detail not shown here. Equal entries are not always repeated. About 1,500 (0.58%) of roughly 260,000 compounds were called active. About 5% were inconclusive and are not listed.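 The calls were made as follows: active = inhibition above a set limit at one or more doses, reproduced on every date tested; inconclusive = results disagree between test dates, or hit never tested in dose response; inactive = the rest.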 Not all results are given here. Potency and affinity values are given separately.

Molecular target: Virion infectivity factor (Human immunodeficiency virus type 1 group M subtype B (isolate BH10)) + Virion infectivity factor (Human immunodeficiency virus type 1 group M subtype B (isolate BRU/LAI)) + Virion infectivity factor (Human immunodeficiency virus type 1 group M subtype B (isolate PCV12)) + Virion infectivity factor (Human immunodeficiency virus type 1 group M subtype B (isolate HXB2)) + DNA dC->dU-editing enzyme APOBEC-3G (Homo sapiens) (UniProt P69720+P69721+P69722+P69723+Q9HC16)
Test: inhibitors of Vif binding to APOBEC3G peptide, primary screen, biochemical, TR-FRET, GST-Vif 1-94, biotin-A3G peptide, dose response retest (AID 1117319);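 also: Vif residues 1-94 fused to GST binding biotinylated APOBEC3G peptide 110-148; 0% = full assay without inhibitor and 100% = GST in place of GST-Vif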
Settings: hits give high values

inhibition, inactive:
CS/C(=N\S(=O)(=O)c1ccc(N)cc1)NS(=O)(=O)c1cccs1 4.67%
O=C(Nc1nnc(CCc2ccccc2)s1)c1ccco1 -2.33%
CSc1nnc(-c2cccc(C)c2)n1N -5.45%
CCOCCCn1c(=NC(=O)c2ccco2)c(C(=O)OCC)cc2c(=O)n3cccc(C)c3nc21 8.51%
O=C(NCc1ccccc1)C1=C[C@H](C2CC2)C[C@H](OCCCCO)O1 -0.51%
CC1=C(C(=O)OCC2CCCO2)C(c2ccc(O)cc2)NC(=O)N1 (stereo not drawn) 10.8%
CCN(C(=O)c1cc2ccccc2o1)C12CC3CC(CC(C3)C1)C2 -6.34%
CN(C)c1ccc(/C=C(/NC(=O)c2ccccc2)C(=O)N/N=C/c2ccc([N+](=O)[O-])c(O)c2)cc1 15.2% and -3.76%
O=C(N/N=C/c1ccc(Br)o1)/C(=C/c1ccc([N+](=O)[O-])cc1)NC(=O)c1ccccc1 12.1%
Cc1cc(=O)oc2cc(OCC(=O)OCC(=O)Nc3ccc4ccccc4c3)ccc12 -10.1%
Cn1nnnc1SCC(=O)N1c2ccccc2CCc2ccccc21 3.78%
CC(C)(Oc1ccc(-c2ccco2)cc1)C(=O)O 3.13%
O=C(O)c1sc(C(=O)O)c(-c2ccccc2)c1-c1ccccc1 2.28%
O=S(=O)(c1ccccc1)N1N=C(c2ccc(Cl)cc2)CC1c1ccco1 (stereo not drawn) 4.42%
O=C(/C=C/c1ccccc1)Nn1cnnc1 -6.05%
NC(=O)Cc1ccc(C(=O)c2ccc(F)cc2)s1 -4.28%
Cc1ccccc1OCCC(=O)OCC(=O)NCCc1ccc(S(N)(=O)=O)cc1 -1.77%
CCOc1ccccc1C(=O)NCC(=O)NCCc1ccc(S(N)(=O)=O)cc1 0.59%
COc1ccccc1C(=O)Nc1cccc(NC(C)=O)c1 12.4%
Oc1ccc2oc3c(c2c1C=NCc1ccncc1)CCCC3 24.2%
Cc1ccc(S(=O)(=O)N(C(=O)c2ccncc2)c2ccc3oc4c(c3c2)CCCC4)cc1[N+](=O)[O-] -4.21%
CCOc1ccccc1C(=O)N[C@H](C(=O)Nc1ccc(OC)c(S(=O)(=O)N2CCOCC2)c1)C(C)C -13.1%
O=C1OCCC1Sc1nnc(-c2cccnc2)n1-c1ccccc1F (stereo not drawn) 5.98%
CCOC(=O)N1CCN(Cc2nnc(-c3cccc(Br)c3)o2)CC1 -4.74%
Cc1ccc2cc(C#N)c(N3CCN(C)CC3)nc2c1 3.3%
Cc1ccc2nc(N3CCN(C)CC3)c(C#N)cc2c1 1.03%
Cn1c(N)c(C(=O)COC(=O)/C=C/c2ccccc2F)c(=O)n(C)c1=O 0.83%
COc1cccc(C(C)=NNc2ccc([N+](=O)[O-])cc2[N+](=O)[O-])c1OC 0.32%
C/C(=N\NC(=O)c1ccc([N+](=O)[O-])cc1)c1cc2ccccc2oc1=O 13.4%
Cc1cc(N/N=C/c2cccc(F)c2)nc(NCc2ccccc2)n1 4.51%
Cc1cccc(-n2c(N)cc(=O)nc2SC(C)C(=O)NC2CCCCC2)c1 (stereo not drawn) -1.72%
Nc1cc(=O)nc(SCC(=O)NC2CCCCC2)n1-c1ccccc1 -0.99%
O=[N+]([O-])c1ccc(O)c(C2=NNC(c3ccccc3F)C2)c1 (stereo not drawn) 13.2%
O=C(N/N=C/c1cc2c(cc1Br)OCO2)c1ccccn1 7.07%
O=C(O)c1ccc(S(=O)(=O)N2CCCCCCC2)cc1 1.86%
O=C(O)c1ccc(S(=O)(=O)N2CCCCCC2)cc1 1.58%
CC(C)(C)c1cc(NC(=O)COC(=O)C2CC2)n(-c2ccccc2)n1 -5.93%
COc1cc(OC)nc(NC(=O)CN2CCN(c3ccc(F)cc3)CC2)n1 4.2%
CC1=C(C(=O)OC(C)C)C(c2cccs2)C(C(=O)OC(C)C)=C(C)N1 -3.55%
CC(=O)C1=C(C)NC(=O)NC1c1cccs1 (stereo not drawn) 7.19%
COC(=O)c1ccc2c(=O)n(CC3CCCO3)c(SCC(=O)Nc3ccc(OC)cc3OC)nc2c1 (stereo not drawn) -7.78%
CCCN1C2CCCC1CC(NC(=O)c1cc(OC)c(OC)c(OC)c1)C2 (stereo not drawn) 9.1%
COc1ccc(C(=O)NC2CC3CCCC(C2)N3CC(C)C)cc1OC (stereo not drawn) -7.52%
Cc1noc(C)c1CSc1ncnc2sc3c(c12)CCC3 -4.14%
COc1ccc(/C(N)=N/OC(=O)c2ccco2)cc1 -1.36%
O=C1c2ccccc2-c2c1cccc2C(=O)N1CCN(C(=O)c2ccco2)CC1 18.7%
CCN1C(=O)c2ccccc2S(=O)c2ccc(C(=O)N3CCN(C(=O)c4ccco4)CC3)cc21 (stereo not drawn) 1.84%
CCOC(=O)c1c(/N=C/c2cccc([N+](=O)[O-])c2O)sc2c1CCC2 27%
CCCCn1cnc2c(SCc3ccc(Br)cc3)nc(N)nc21 -11.3%
CC(CN(C(N)=O)c1ccccc1O)C(=O)O (stereo not drawn) 17.1%
CC(CC(C)C(=O)Nc1ccccc1C(C)(C)C)C(=O)O (stereo not drawn) 5.47%
CCC1CCCCN1C(=O)COc1cc(=O)n(C)c2ccccc12 (stereo not drawn) 1.25%
O=C1c2cccc(O)c2C(=O)c2c(O)cccc21 23.8%
O=C1c2cccc(NCCNCCO)c2C(=O)c2cccc(NCCNCCO)c21 -16.1%
COc1cccc(NC(=O)CN(C)C(=O)c2ccc(COc3ccccc3)o2)c1 10.4%
O=C(CSc1ccc(-c2ccccc2)nn1)N1CCOCC1 8.48%
COc1cc(/C=C2/SC(=NCc3ccccc3)N(Cc3ccccc3)C2=O)ccc1O -3.52%
COc1ccccc1N1CCN(C(=O)c2sc3nc(-c4ccccc4)cn3c2C)CC1 -3.37%
Cc1c(C(=O)N2CCN(c3ccc(F)cc3)CC2)sc2nc(-c3ccccc3)cn12 -5.76%
COc1cccc(/C=N/NC(=O)C(=O)NCc2ccco2)c1O -4.26%
CN(C)CCN=Cc1c(O)n(Cc2ccc3c(c2)OCO3)c(=O)c2ccccc12 -11.8%
C=CCSc1nc2sc3c(c2c(=O)n1CC)CCC3 6.31%
CCn1c(SCC(N)=O)nc2sc3c(c2c1=O)CCCC3 -2.97%
CC(Sc1nc2sc3c(c2c(=O)n1-c1ccccc1)CCCC3)C(=O)O (stereo not drawn) 17%
CCn1c(SCC(=O)O)nc2sc3c(c2c1=O)CCC3 32.7%
CC1(C)CC(=O)C=C(c2n[nH]nc2C2CC2)C1 4.55%
CCN(Cc1ccccc1)C(=O)c1cc(S(=O)(=O)N2CCOCC2)ccc1N1CCCC1 3.77%
Cc1cc(Nc2ccc(Br)cc2)nc(-c2ccccc2O)n1 -1.59%
CC(=NCc1cccc(Cl)c1)c1nc(-c2ccco2)oc1O 8.49%
O=C(c1cccc(F)c1)N1CCCC(C(=O)N2CCCC2)C1 (stereo not drawn) -3.84%
O=C(Nc1ccc(Oc2ccccc2)cc1)c1ccc(Cn2c(=O)[nH]c3ccsc3c2=O)cc1 -6.11%
Cc1ccccc1NC(=O)CSc1n[nH]c(-c2ccco2)n1 9.51%
Cc1cccc(C)c1NC(=O)CSc1nc(-c2ccco2)cc(C(F)(F)F)n1 -1.99%
Cc1cccc(NC(=O)CSc2nnc(-c3ccco3)o2)c1C -1.43%
Cc1cccc(C)c1NC(=O)CSc1nnc(-c2ccco2)n1N -0.27%
Cc1cccc(NC(=O)CSc2nnc(CNC(=O)c3ccco3)n2C)c1C -5.41%
Cc1ccccc1NC(=O)CSc1nnc(-c2ccco2)n1N -10.3%
CN(C)c1ccc(C(CNS(=O)(=O)c2cccc([N+](=O)[O-])c2)N2CCOCC2)cc1 (stereo not drawn) -0.61%
COc1ccc(CN(CC(=O)NCc2ccc(F)cc2)C(=O)c2ccco2)cc1 -3.39%
O=C(CSc1nnc(-c2cnccn2)n1Cc1ccco1)c1ccc2ccccc2c1 4.99%
CCn1cc(C(=O)NCc2ccc3c(c2)OCO3)c(=O)c2cc(S(=O)(=O)N3CCOCC3)ccc21 -9.22% and 8.82%
CCOc1ccc(C=NN2CCCCCC2)cc1OCC -8.05%
CCCCC12CN3CC(C)(CN(C1)C31C(=O)N(C)c3ccc(C)cc31)C2=O (stereo not drawn) 3.69%
N#Cc1cccnc1Nc1ccc(Cl)cc1 8.98%
CN(C(=O)COC(=O)c1ccc(Cl)cc1N)C1CCS(=O)(=O)C1 (stereo not drawn) -4.2%
OCCC1CN(Cc2ccccc2-c2ccco2)CCN1Cc1ccccc1 (stereo not drawn) 15.2%
N#CC1=C2SCN(Cc3ccco3)CN2C(=O)CC1c1cccc2ccccc12 (stereo not drawn) 16%
COc1cc(C2CC(=O)N3CN(Cc4ccco4)CSC3=C2C#N)ccc1OCc1ccccc1 (stereo not drawn) 24.2%
O=C(CN(Cc1ccc(F)cc1)C(=O)CNS(=O)(=O)c1ccccc1)NCC1CCCO1 (stereo not drawn) 2.58%
O=C(OCCN1C(=O)c2ccccc2C1=O)c1cc(S(=O)(=O)N2CCOCC2)ccc1F -0.69%
CC1=C(C(=O)OC2CCCCC2)C(c2ccccc2Br)NC(=O)N1 (stereo not drawn) -6.38%
CNc1cccc2c1C(=O)c1ccccc1C2=O 7.57%
CNC(=S)Nc1ccccc1-c1ccccc1 -7.68%
